In the library only some 2.3% were active in any assay of this set; here they are far more common.
Pol kappa inh: blocks human DNA polymerase kappa activity | Q9UBT6 | purified Pol kappa, fluorescent DNA synthesis assay, 10 min | Potency, µM (top dose mostly 107 µM), for inactives: at the top dose activity, negative = inhibition, actives largely listed as inhibitors | 0.53% of 400,000 active | AID 588579; also: % is scaled to controls: 0 for no effect and ±100 for the full control effect
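Readout: fluorescence, taken kinetically at 0 and 10 min. Conditions: 10 nM Pol kappa, 15 min RT compound preincubation, 50 nM substrate final. Controls: enzyme-free buffer wells.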
Pol eta inh: inhibitors of human DNA polymerase eta; Q9Y253; recombinant Pol eta, fluorescent DNA replication assay; Potency, µM (highest dose often 114 µM), for the others: at the highest dose activity change, negative = inhibition, hits mostly inhibitors; 1.2% of 390,000 active; AID 588591; also: % is scaled to controls: 0 for no effect and ±100 for the full control effect
Target sequence (Q9Y253 whole entry, looked up): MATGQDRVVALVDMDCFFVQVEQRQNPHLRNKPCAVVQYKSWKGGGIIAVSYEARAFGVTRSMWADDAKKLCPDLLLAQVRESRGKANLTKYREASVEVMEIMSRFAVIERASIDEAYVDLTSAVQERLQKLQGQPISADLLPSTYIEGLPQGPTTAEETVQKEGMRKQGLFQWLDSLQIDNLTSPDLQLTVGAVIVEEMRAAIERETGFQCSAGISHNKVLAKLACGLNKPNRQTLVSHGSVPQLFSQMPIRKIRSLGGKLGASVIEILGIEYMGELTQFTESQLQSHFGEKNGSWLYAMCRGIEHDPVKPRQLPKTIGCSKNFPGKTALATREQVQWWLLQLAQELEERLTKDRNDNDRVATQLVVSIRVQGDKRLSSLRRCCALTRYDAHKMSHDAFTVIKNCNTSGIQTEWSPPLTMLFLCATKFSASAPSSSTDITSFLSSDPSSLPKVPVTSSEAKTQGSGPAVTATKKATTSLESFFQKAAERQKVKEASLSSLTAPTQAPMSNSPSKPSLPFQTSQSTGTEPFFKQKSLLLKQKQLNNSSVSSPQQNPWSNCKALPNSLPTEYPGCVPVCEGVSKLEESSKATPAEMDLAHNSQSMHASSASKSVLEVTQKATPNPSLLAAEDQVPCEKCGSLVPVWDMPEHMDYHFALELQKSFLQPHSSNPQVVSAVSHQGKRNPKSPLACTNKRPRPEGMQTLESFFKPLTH
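Pol eta (10 nM) was preincubated with compounds for 15 min at room temperature, after which fluorescent replication substrate (50 nM final) was added to start the reaction. Fluorescence was read kinetically at 0 and 10 min.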
WRN inhibitor: inhibitors of human WRN helicase. Q14191. WRN helicase unwinding, fluorescent forked duplex, kinetic. Potency, µM (titrated, usually from 114 µM), for inactives: top-dose activity change, negative = inhibition, actives largely listed as inhibitors. 0.46% of 360,000 active. AID 651768; also: % is scaled to controls: 0 for no effect and ±100 for the full control effect; nearly all actives have a fitted effect of over 55% in size
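Fluorescence dequenching readout, ex 525 nm/em 598 nm, kinetic mode: forked duplex DNA (100 nM final) with adjacent fluorophore and quencher unwound by WRN (20 nM final) with 2 mM ATP. Compound preincubation 15 min, room temperature.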
POLB inh: inhibitors of human DNA polymerase beta | Potency, µM (series often up to 114 µM), without a hit: top-dose activity change, negative = inhibition, actives largely listed as inhibitors | 1.3% of 340,000 active | P06746 | Pol beta primer extension/strand displacement, fluorescence kinetic; also: % is scaled to controls: 0 for no effect and ±100 for the full control effect
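Curves were derived by four-parameter Hill fits of normalized qHTS data. The kinetic fluorescent primer-extension read was taken at 0 and 10 min after 50 nM substrate, following a 15 min room-temperature preincubation of 10 nM enzyme with compounds.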
Pol iota inh: DNA polymerase iota (human) inhibition. Pol iota fluorescent replication assay, 10 min. 1% of 390,000 active. AID 588590. Potency, µM (series often up to 115 µM), for the others: top-dose activity, negative = inhibition, actives largely listed as inhibitors. Q9UNA4
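Fluorescent replication assay read twice, at 0 min and 10 min after adding 50 nM (final) substrate. Enzyme (10 nM) and compounds were first incubated 15 min at room temperature; enzyme-free buffer wells were negative controls.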
Active calls of the source: *; ? = inconclusive; · = no result shown; [ ] = dose if it differs, or a comment. Calls follow the shape of the dose curve; as a rule, active = well fitted curve in the direction sought with a large enough effect; inconclusive = small, poorly fitted or top-dose-only effect, or another doubt; inactive = no such curve, though single readings can be large; an effect the other way counts as inactive or inconclusive. Potency is read from the fitted curve at half-maximal effect.

SMILES | Pol kappa inh | Pol eta inh | WRN inhibitor | POLB inh | Pol iota inh
COc1ccc(/[N+]([O-])=C/c2ccco2)cc1 | -14.0% | 89.1µM* | 10.2% | · | ?
CN(C)CCCn1c(=S)[nH]c2ccccc2c1=O | -11.0% | 6.1% | 2.6% | 0.2% | 44.0%
COc1ccc2ccccc2c1C(O)c1nccn1C (stereo unspecified) | -26.5% | -8.8% | -22.3% | -14.0% | 25.1µM*
O=C(Nc1nc2nc(-c3ccccc3)cc(=O)n2[nH]1)c1ccccc1 | -0.4% | -10.9% | -11.3% | 0.0% | 7.4%
C[C@H](O)C(N)C(=O)O (stereo partly specified) | 7.2%[60.1 µM] | · | · | · | ·
Cc1cc(I)ccc1Nc1nc(NCCN2CCOCC2)nc(N2CCOCC2)n1 | -12.5% | · | · | · | 7.5%
COc1ccccc1C(=O)Nc1ccc2c(c1)C(=O)NC2=O | -16.1% | -13.0% | -20.0% | 56.2µM* | 12.3%
COc1cc(C)ccc1OCCOc1c(Cl)cc(Cl)cc1Cl | -10.5% | ? | -29.7%[57.1 µM] | 19.0% | 13.9%
CCCc1cc(N2CCN(c3ccccc3F)CC2)n2cnnc2n1 | -3.6% | 0.7% | · | 8.4% | 6.4%
O=C(Nc1ccc2oc(=O)ccc2c1)c1ccc(-c2ccc(Cl)cc2)o1 | -14.3% | -3.3% | -33.3%[57.1 µM] | -0.4%[57.1 µM] | 6.1%
O=[N+]([O-])c1c(NCCCO)cc(SCc2ccco2)c2nonc12 | -4.5% | 12.8% | -36.1% | 50.1µM* | 4.1%
Cc1cc(C)n(-c2ccc(Oc3ccccc3)c(S(=O)(=O)O)c2)n1 | -30.5% | 50.1µM* | ? | ? | 22.6%
CCCCC1(C)NC(=S)N2N1C(=S)NC2(C)CCCC (stereo unspecified) | 0.3% | -12.4% | 56.2µM* | 23.9% | ?
CCCCCCCCCCCCCCCC(=O)O | 3.9%[60.1 µM] | · | · | · | ·
Cc1cc(C)c(O)c(-c2cc(C(=O)Nc3cccnc3)[nH]n2)c1 | -10.9% | -15.4% | -24.3% | 56.2µM* | ?
CCCCCCCCCCCCCCCCCCc1ccc(C(=O)/C=C\C(=O)O)cc1 | 12.6µM* | · | · | · | ·
O=C(CC1N=C2c3ccccc3N=C(SCc3ccccc3F)N2C1=O)NCc1ccc2c(c1)OCO2 (stereo unspecified) | -3.0%[60.1 µM] | -20.0% | · | -0.3% | -4.8%
Fc1ccc(Nc2nc(SCc3ccccc3F)nc3ccccc23)cc1 | -2.3%[60.1 µM] | -25.9% | · | -16.6% | 19.4%
O=C(Nc1nc2nc(-c3ccccc3)cc(=O)n2[nH]1)c1ccc(Cl)cc1 | -17.7% | -8.7% | · | 22.4µM* | -16.4%
CCC1=NN2C(=N)/C(=C\c3ccc(SCc4ccco4)o3)C(=O)N=C2S1 | ? | 15.8µM* | 50.1µM* | 12.6µM* | 22.4µM*
O=C1C[C@@H](c2ccc(O)cc2)Oc2cc(O[C@@H]3O[C@H](CO)[C@@H](O)[C@H](O)[C@H]3O)cc(O)c21 | -12.0%[12 µM] | · | · | · | ·
COCc1ccc(CN2CCc3c([nH]c4ccccc34)C2C(C)(C)C)o1 (stereo unspecified) | -18.6% | -9.6% | -11.2% | 20µM* | -10.0%
COC(=O)c1ccccc1NC(=O)c1ccc2nc(Cc3ccccc3)oc2c1 | -9.6%[60.1 µM] | 1.8% | · | ? | 30.0%
CCc1c(C)[nH]n(-c2ccc(Oc3ccccc3)c(S(=O)(=O)O)c2)c1=O | 35.5µM* | 11.2µM* | ? | 25.1µM* | 17.8µM*
Cc1ccc2c(CC(=O)N3CCN(S(=O)(=O)c4ccccc4)CC3)coc2c1 | ? | 31.6µM* | ? | · | ?
SMILES | Pol kappa inh | Pol eta inh | WRN inhibitor | POLB inh | Pol iota inh
COc1ccc(Cc2nc3ccc(S(=O)(=O)N4CCOCC4)cc3[nH]2)cc1 | -7.7% | -1.1% | -4.5% | 23.5% | 79.4µM*
Cc1ccc(/C=C/c2onc(C)c2S(=O)(=O)N2CCC(C(=O)NCc3ccc(N(C)C)cc3)CC2)cc1 | -13.1%[60.1 µM] | 9.6% | · | 0.1% | 18.3%
O=C(CCCN1C(=O)c2ccccc2C1=O)Nc1sc2c(c1C(=O)NCc1ccco1)CCC2 | -13.0% | -2.8% | -2.7% | 20µM* | ?
N#Cc1c(N)oc(-c2ccco2)c1-c1ccco1 | ? | ? | -35.2% | -15.5% | ?
Cc1cc(C(=O)O)ccc1N/C=C1\CCCC(C)C1=O (stereo unspecified) | -20.9% | 3.1% | -2.2% | 2.9% | 2.2%
CCOc1ccccc1NC(=O)Cn1c(=O)n(Cc2ccco2)c(=O)c2ccc(C(=O)NC3CCCC3)cc21 | -10.5% | -1.1% | · | 8.3% | 21.1%
COc1cc(/C=C/c2cc[n+](C)cc2)ccc1OCC(=O)Nc1ccc(Cl)c(Cl)c1 | -12.2% | 89.1µM* | 3.6%[11.6 µM] | 56.2µM* | 64.2%
CCCCN1/C(=C/c2cccc[n+]2C)Sc2cc(NC(C)=O)ccc21 | -2.1% | -8.7% | 0.0% | 3.3% | -24.1%
COc1ccc(-c2nc(SCC(=O)NCCCc3ccccc3)n[nH]2)cc1 | -6.2%[60.1 µM] | 5.5% | · | -0.6% | -2.1%
O=S(=O)(O)c1cccc2c(N=Nc3ccc(O)c4ncccc34)cccc12 | -99.2% | 3.16µM* | 22.4µM* | ? | ?
S=C(NCCc1ccccc1)N1CCN(C(c2ccccc2)c2ccccc2)CC1 | -2.8% | -8.8% | -26.5% | 89.1µM* | -5.6%
O=C1C=CC(=O)c2c(O)c(Cl)c(Cl)c(O)c21 | 7.08µM* | · | · | · | ·
Cc1ccc(-c2cc(C(F)(F)F)n3nc(-c4cccc(Br)c4)cc3n2)cc1 | ? | -4.9% | · | 44.1% | 89.1µM*
COc1cccc(NS(=O)(=O)c2ccc3[nH]cc(C(=O)NCCc4ccccc4)c(=O)c3c2)c1 | -9.7% | 6.8% | · | ? | 79.4µM*
CC(=O)Nc1ccn(C2CC3OCC(NC(=O)C(NC(=O)OC(C)(C)C)C(C)OCc4ccccc4)C3O2)c(=O)n1 (stereo unspecified) | -22.2% | · | · | · | -4.7%
O=C1c2cccnc2C(=O)N1CO | -10.1% | -11.5% | -5.8% | 36.3% | 4.2%
Cc1ccc(S(=O)(=O)N2CCN(c3nc(C(N)=O)nc4ccccc34)CC2)cc1 | 2.8% | · | · | · | 16.7%
CNc1cc(C)c(C#N)c2nc3ccccc3n12 | -14.6% | -3.2% | -20.3% | 0.9% | 41.9%
Cc1ccc(-c2nc(=Nc3c(C)cc(C)cc3C)sn2-c2ccccc2)cc1 | -12.5% | · | · | · | 8.4%
Cc1cccc(NC(=O)CNC(=O)Cn2ncc(Cl)c(Cl)c2=O)c1C | ? | 3.98µM* | ? | · | 15.8µM*
CCc1ccc2oc(-c3ccc(C)c(NC(=O)COc4ccccc4Cl)c3)nc2c1 | -1.4% | · | · | · | -20.0%
Cc1cccc(N2CCN(C(=O)C3CCN(S(=O)(=O)c4cn(C)cn4)CC3)CC2)c1C | -7.5%[60.1 µM] | -13.3% | · | 25.0% | -1.6%
COc1ccc(/C=N/NC(=O)c2ccco2)cc1COc1ccc(F)cc1 | -22.0% | 6.7% | -33.7% | ? | 79.4µM*
Cc1ccc(OCc2nn3c(-c4n[nH]c5c4CCC5)nnc3s2)cc1 | · | · | · | 14.1µM* | ·
COc1ccccc1C1CC(=O)Oc2cc3c(cc21)OCO3 (stereo unspecified) | 14.1µM* | · | · | · | ·
